# Experimental data reported in PubChem BioAssay (NCI).
# About 79,000 compounds went through this panel and 15% of them were active in at least one assay; those are over-represented in the sample as a whole. Unmarked numbers belong to inactive results. No stated cut-off is given here; in the data, active means growth inhibition above about 70%; inactive means the rest.
# Assay: NCI Yeast Anticancer Drug Screen. Data for the rad50 strain (AID 155);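 further: 0% = growth of vehicle-only cultures of the same strain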
# Conditions: S. cerevisiae rad50 strain growth inhibition; at 50.0 µM; stronger effect = higher value
# Summary of the method: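 DNA repair mutant yeast, compound exposure, growth read-out; inhibition is taken relative to vehicle.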
row,SMILES,growth inhibition
1,CN1C(=O)C(=O)n2c(cc3ccccc32)C1=O,1.15%
2,CSSC(SC)SC,31.9%
3,CC(C)=C(CSC#N)S(=O)(=O)c1ccc(C)cc1,0.45%
4,S=C(c1ccccc1Cl)N1CCOCC1,18.2%
5,CCN(CC)c1ccccc1-c1ccccc1,34.9%
6,CC(=O)Nc1ccc(/C=N/NC(N)=O)cc1,16.4%
7,O=C1CC2C(=O)N(Cc3ccccc3)C1C=C2S(=O)(=O)c1ccccc1 (stereo not given),-15.7%
8,CC/C(C)=C1/CC(C)(C)N=C1C,-11.7%
9,O=C1c2cccc3cc([N+](=O)[O-])cc(c23)C(=O)N1C(Cc1ccccc1)c1ccccc1 (stereo not given),4.1%
10,NC(N)=Nc1nc2ccc(Cl)cc2[nH]1,29.2%
11,COC(=O)CCSc1ccccc1,0.55%
12,O=C(C(=O)c1cccc(C(=O)C(=O)c2ccccc2)c1)c1ccccc1,5.45%
13,CCCCS(=O)(=O)Nc1cccc(C(=O)O)c1,2.85%
14,CCC(CC)OC(=O)Nc1cccc2ccccc12,-16.4%
15,CN(C)CCCN=C(N)N,1.25%
16,CCC(=O)N(C)C1(C#N)CCCCC1,29.4%
17,CONC(CC(=O)c1ccccc1)c1ccccc1 (stereo not given),23.4%
18,Cn1ncc2c(N)nc(NCCO)nc21,1.1%
19,O=C1NC(c2cccc3ccccc23)Nc2ccccc21 (stereo not given),3.05%
20,O=C1C(Cl)(Cl)C(=O)C(Cl)(Cl)C(=O)C1(Cl)Cl,20.2%

row,SMILES,growth inhibition
1,NC1C(O)C(N)C(O)C(O)C1O (stereo not given),3.3%
2,CCOc1ccc(C(C)(CC)c2cc3c(cc2OC)OCO3)cc1 (stereo not given),-18.9%
3,C/C(CCC(=O)O)=N\NC(=O)COc1ccc(Cl)cc1Cl,31.4%
4,CCCCCCCCCCCC1=c2o[nH]c2=C(c2ccccn2)C(=O)C1=O,-15.2%
5,O=CC(NC(=O)N(CCF)N=O)C(O)C(O)C(O)CO (stereo not given),-15%
6,O=C(O)c1cc(/C=C/c2ccccc2)ccc1[N+](=O)[O-],-11.2%
7,NNC(=S)N/N=C(\c1nc2ccc(Cl)cc2[nH]c1=O)C(O)c1cccc([N+](=O)[O-])c1 (stereo not given),48.6%
8,CCN(CC)c1ccc2cc(-c3nc4ccccc4[nH]3)c(=O)oc2c1,2%
9,CN(C)C(=O)Nc1ccc2c(c1)OCO2,0.8%
10,Oc1cc2c(cc1C(c1ccc(Cl)cc1)N1CCCCC1)OCO2 (stereo not given),9.65%
11,c1ccc2c(c1)Cc1c-2n[nH]c1-c1[nH]nc2c1Cc1ccccc1-2,26.6%
12,CCOC(=O)c1c(/N=C/c2ccc(N(C)C)cc2)sc2c1CCCC2,14.2%
13,Cc1csc[n+]1C/C(=N/O)c1ccc(I)cc1,36.2%
14,C(=C\C(Sc1ccccc1)c1ccccc1)/NNC1=NC(c2ccccc2)C(c2ccccc2)=NN1 (stereo not given),-22.4%
15,CCOc1ccccc1NC(=O)/C=C1\NC(=O)CS1,-8.55%
16,CN(C)CCCCCCNCCC#N,21.2%
17,CC(=O)OC(OC(C)=O)c1cccc2ccccc12,3.05%
18,CC(C)CCCC(C)C1CCC2C(CC(=O)O)C(C3(C)CCC(O)CC3=O)CCC2(C)C1 (stereo not given),23.9%
19,N#Cc1nc(Nc2ccc([N+](=O)[O-])cc2)sc1N,55.1%
20,O=C(O)COc1cc(Cl)cc(F)c1Cl,-23.6%
